Assay results taken from PubChem BioAssay (NCI).
About 83,000 compounds went through this panel and 20% of them were active in at least one assay; those are over-represented in the sample as a whole.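 How to read the values: 0–100, growth inhibition (40 = 60% inhibited); 0, no net growth; -100 to 0, cell death (-40 = 40% of starting cells died; -100 = all dead).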 Activity calls are given as the source filed them. How the source made its calls: active means growth percent below 10; inactive means the rest.

What follows are compounds tested on HOP-62 NSCLC (assay: NCI-60 one-dose screen, 48 h (100 = growth as untreated, 0 = no growth, -100 = all killed)). Details: 10 µM unless noted.

SMILES | growth
Cc1c(C(=O)NC(Cc2ccccc2)C(O)C(=O)NCc2ccc(F)cc2)[nH]c2ccccc2c1=O (stereo unspecified) | 99.2% (inactive)
Cc1cc(C(=O)c2ccccc2)c(C)c2c1[nH]c1ccc(Cl)cc12 | 34.3% (inactive)
COc1ccc(C(=O)/C=C/c2c(C(F)(F)F)nc3sccn23)cc1OC | 25% (inactive)
O=Cc1c[nH]c2ccc(-c3csc4ccccc34)cc12 | 42.8% (inactive)
Cc1ccc(/C=C/c2c(C(=O)/C=C/c3ccc(C(F)(F)F)cc3)c(C)nc3ccccc23)cc1 | -37.2% (active)
N#CC1=C(/N=C/c2ccccc2)Oc2c(ccc3ccccc23)C1c1ccccc1 (stereo unspecified) | 21.1% (inactive)
O=C(NCCc1ccc(O)c(O)c1)C12CC3CC(CC(C3)C1)C2 | 74.3% (inactive)
Cc1cc(=O)[nH]c(N=Nc2c(O)[nH]c3ccccc23)n1 | 119% (inactive)
COc1ccc2oc3c(C)c4c(c(C)c3c2c1)C(=O)N(Cc1ccccc1)C4=O | 88.9% (inactive)
COc1ccc2[nH]c(O)c(/C=c3/cc4c(c(-c5cc(OC)c(OC)c(OC)c5)n3)=Nc3ccccc3-4)c2c1 | 86.2% (inactive)
CC(=O)c1nc(Nc2ccc(C)cc2)sc1C | 85.7% (inactive)
COc1ccc(N=C(c2ccccc2)C2C(=O)c3ccccc3C2=O)cc1 | 97% (inactive)
CCCCc1ccc(Nc2ccc(Nc3ccc(CCCC)cc3S(=O)(=O)O)c3c2C(=O)c2ccccc2C3=O)c(S(=O)(=O)O)c1 | 99.5% (inactive)
Cc1nn(-c2ccccc2)c2nc3c(c(-c4ccc(Cl)cc4)c12)CNC1(CCSCC1)N3 | 93.6% (inactive)
CN1CCN(CCCOc2ccc3nc(Nc4ccc(F)c(F)c4)ccc3c2)CC1 | 22.5% (inactive)
CC(CN1CCCCC1)C(=O)c1ccccc1 (stereo unspecified) | 103% (inactive)
Cc1cc(/C=C\c2ccc3ccccc3[n+]2C)c(O)c2ncccc12 | 20.3% (inactive)
COc1ccc2cc(-c3cc(OC)c(OC)c(OC)c3)c(=O)oc2c1 | 68.3% (inactive)
Cc1ccc(C2SCC(=O)N2Cc2ccccc2)cc1 (stereo unspecified) | 104% (inactive)

SMILES | growth
Cc1ccc(S(=O)(=O)Oc2cc(OS(=O)(=O)c3ccc(C)cc3)cc(OS(=O)(=O)c3ccc(C)cc3)c2)cc1 | 101% (inactive)
CS(=O)c1cccc(-c2ccc3nc(N)n(-c4ccc(C(F)(F)F)cc4)c(=O)c3c2)c1 (stereo unspecified) | 98% (inactive)
Clc1ccc(-c2c3ccc(=[N+]4CCCCC4)cc-3oc3cc(N4CCCCC4)ccc23)cc1 | -89% (active)
O=C1Nc2ccccc2/C1=C/c1cn(C(=O)c2c(Cl)cccc2Cl)c2ccccc12 | 88.8% (inactive)
CC1CC(C(C)(C)C)C(=O)C(C(C)(C)C)C1 (stereo unspecified) | 105% (inactive)
COc1ccc(-c2nc(SCCC(C)C)nc(N/N=C\c3ccccc3O)c2C#N)cc1 | 92.5% (inactive)
O=C1CCc2c(sc3[nH]c(=S)n(-c4ccc(OC(F)(F)F)cc4)c(=O)c23)C1 | 53.1% (inactive)
CC(C)CC(NC(=O)CN(Cc1ccccc1)S(C)(=O)=O)C(=O)O (stereo unspecified) | 96% (inactive)
COc1cc(N=Nc2ccc(N)cc2)c(OC)cc1N=Nc1ccccc1.[Cl][Zn][Cl] | 86.5% (inactive)
CCC1(C2CCCC2)NC(=O)NC1=O (stereo unspecified) | 115% (inactive)
Cc1ccc(C(=O)C2=C(O)C(=O)N(Cc3cccnc3)C2c2ccccc2F)o1 (stereo unspecified) | 91.6% (inactive)
COc1cccc(-c2nc3sccn3c2/C=C/C(=O)c2ccc(C(F)(F)F)cc2)c1 | 100% (inactive)
COc1ccc2c(c1)C(=O)/C(=C/c1ccc(OCC(=O)Nc3nccs3)cc1)O2 | 106% (inactive)
CC/C=C/C/C=C/C/C=C/C/C=C/C/C=C/C/C=C/CCC(=O)Nc1ccn([C@@H]2O[C@H](CO)[C@@H](O)C2(F)F)c(=O)n1 | 8.82% (active)
NC(=N\N=C/c1ccccc1[N+](=O)[O-])/C(N)=N\N=C/c1ccccc1[N+](=O)[O-] | 94% (inactive)
O=C(Cc1ccc(F)c(F)c1)Nc1cc(C2(C(F)(F)F)CC2)nn1Cc1ccccc1 | -0.0766% (active)
O=C(/C=C/c1ccc(Cl)nc1)c1ccc(Cl)cc1Cl | 106% (inactive)
O=C(Nc1ccccc1Cl)Oc1ccc(-c2ccccc2)cc1 | 96.3% (inactive)
CN(c1ccccc1)c1ccc2c(c1)OCCC21CC1Nc1cnccc1C(=O)O (stereo unspecified) | 63.2% (inactive)

Each compound was assayed on NCI-H460 lung in the same assay as above. Details: 10 µM unless noted.

SMILES | growth
Cc1c(C(=O)NC(Cc2ccccc2)C(O)C(=O)NCc2ccc(F)cc2)[nH]c2ccccc2c1=O (stereo unspecified) | 104% (inactive)
Cc1cc(C(=O)c2ccccc2)c(C)c2c1[nH]c1ccc(Cl)cc12 | 5.49% (active)
COc1ccc(C(=O)/C=C/c2c(C(F)(F)F)nc3sccn23)cc1OC | -46.6% (active)
O=Cc1c[nH]c2ccc(-c3csc4ccccc34)cc12 | 29.3% (inactive)
Cc1ccc(/C=C/c2c(C(=O)/C=C/c3ccc(C(F)(F)F)cc3)c(C)nc3ccccc23)cc1 | -69.6% (active)
N#CC1=C(/N=C/c2ccccc2)Oc2c(ccc3ccccc23)C1c1ccccc1 (stereo unspecified) | 11.6% (inactive)
O=C(NCCc1ccc(O)c(O)c1)C12CC3CC(CC(C3)C1)C2 | 110% (inactive)
Cc1cc(=O)[nH]c(N=Nc2c(O)[nH]c3ccccc23)n1 | 105% (inactive)
COc1ccc2oc3c(C)c4c(c(C)c3c2c1)C(=O)N(Cc1ccccc1)C4=O | 69.4% (inactive)
COc1ccc2[nH]c(O)c(/C=c3/cc4c(c(-c5cc(OC)c(OC)c(OC)c5)n3)=Nc3ccccc3-4)c2c1 | 71.6% (inactive)
CC(=O)c1nc(Nc2ccc(C)cc2)sc1C | 104% (inactive)
COc1ccc(N=C(c2ccccc2)C2C(=O)c3ccccc3C2=O)cc1 | 96.4% (inactive)
CCCCc1ccc(Nc2ccc(Nc3ccc(CCCC)cc3S(=O)(=O)O)c3c2C(=O)c2ccccc2C3=O)c(S(=O)(=O)O)c1 | 104% (inactive)
Cc1nn(-c2ccccc2)c2nc3c(c(-c4ccc(Cl)cc4)c12)CNC1(CCSCC1)N3 | 99.6% (inactive)
CN1CCN(CCCOc2ccc3nc(Nc4ccc(F)c(F)c4)ccc3c2)CC1 | 7.51% (active)
CC(CN1CCCCC1)C(=O)c1ccccc1 (stereo unspecified) | 105% (inactive)
Cc1cc(/C=C\c2ccc3ccccc3[n+]2C)c(O)c2ncccc12 | 4.5% (active)
COc1ccc2cc(-c3cc(OC)c(OC)c(OC)c3)c(=O)oc2c1 | 84.4% (inactive)
Cc1ccc(C2SCC(=O)N2Cc2ccccc2)cc1 (stereo unspecified) | 115% (inactive)

SMILES | growth
Cc1ccc(S(=O)(=O)Oc2cc(OS(=O)(=O)c3ccc(C)cc3)cc(OS(=O)(=O)c3ccc(C)cc3)c2)cc1 | 100% (inactive)
CS(=O)c1cccc(-c2ccc3nc(N)n(-c4ccc(C(F)(F)F)cc4)c(=O)c3c2)c1 (stereo unspecified) | 102% (inactive)
Clc1ccc(-c2c3ccc(=[N+]4CCCCC4)cc-3oc3cc(N4CCCCC4)ccc23)cc1 | -76.2% (active)
O=C1Nc2ccccc2/C1=C/c1cn(C(=O)c2c(Cl)cccc2Cl)c2ccccc12 | 71.2% (inactive)
CC1CC(C(C)(C)C)C(=O)C(C(C)(C)C)C1 (stereo unspecified) | 108% (inactive)
COc1ccc(-c2nc(SCCC(C)C)nc(N/N=C\c3ccccc3O)c2C#N)cc1 | 59.1% (inactive)
O=C1CCc2c(sc3[nH]c(=S)n(-c4ccc(OC(F)(F)F)cc4)c(=O)c23)C1 | 2.8% (active)
CC(C)CC(NC(=O)CN(Cc1ccccc1)S(C)(=O)=O)C(=O)O (stereo unspecified) | 98.7% (inactive)
COc1cc(N=Nc2ccc(N)cc2)c(OC)cc1N=Nc1ccccc1.[Cl][Zn][Cl] | 109% (inactive)
CCC1(C2CCCC2)NC(=O)NC1=O (stereo unspecified) | 102% (inactive)
Cc1ccc(C(=O)C2=C(O)C(=O)N(Cc3cccnc3)C2c2ccccc2F)o1 (stereo unspecified) | 107% (inactive)
COc1cccc(-c2nc3sccn3c2/C=C/C(=O)c2ccc(C(F)(F)F)cc2)c1 | 83.7% (inactive)
COc1ccc2c(c1)C(=O)/C(=C/c1ccc(OCC(=O)Nc3nccs3)cc1)O2 | 90.2% (inactive)
CC/C=C/C/C=C/C/C=C/C/C=C/C/C=C/C/C=C/CCC(=O)Nc1ccn([C@@H]2O[C@H](CO)[C@@H](O)C2(F)F)c(=O)n1 | 9.01% (active)
NC(=N\N=C/c1ccccc1[N+](=O)[O-])/C(N)=N\N=C/c1ccccc1[N+](=O)[O-] | 104% (inactive)
O=C(Cc1ccc(F)c(F)c1)Nc1cc(C2(C(F)(F)F)CC2)nn1Cc1ccccc1 | 0.876% (active)
O=C(/C=C/c1ccc(Cl)nc1)c1ccc(Cl)cc1Cl | 98% (inactive)
O=C(Nc1ccccc1Cl)Oc1ccc(-c2ccccc2)cc1 | 105% (inactive)
CN(c1ccccc1)c1ccc2c(c1)OCCC21CC1Nc1cnccc1C(=O)O (stereo unspecified) | 45.7% (inactive)
